Laboratory results as given in article PMC6212790, “How bacterial xenogeneic silencer rok distinguishes foreign from self DNA in its resident genome”.
In all, about 33,000 sequences were measured (“e-score”: median about -0.038, highest 2% from about 0.33 on). The entries come from a sample that favours the highest values as a whole.

What follows are sequences tested against T1, GST-Rok-C97-191 (Bacillus subtilis subsp. subtilis str. …, UniProt O34857 97-191) (assay: protein binding microarray; Rok is a gene silencer of Bacillus subtilis; high values mean tight binding). Conditions: protein: recombinant; tags: GST (pTH5325, pDEST15-Magic modified); dsDNA, one strand shown.
T1 sequence: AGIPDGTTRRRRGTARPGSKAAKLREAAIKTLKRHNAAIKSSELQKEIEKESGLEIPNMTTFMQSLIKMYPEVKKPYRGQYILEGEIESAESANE
In short: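 Each has a 25-mer constant primer and a 35-mer variable part from a de Bruijn sequence of order 10, covering every non-palindromic 8-mer at least 32 times (palindromic 16). Preference for each 8-mer is given as a rank-based, unitless enrichment score (E-score). Its range runs from 0.5 (most favored) to −0.5 (most disfavored).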
AATCTACA showed a binding signal of 0.365 E-score.
ACTAAAAA showed a binding signal of 0.26 E-score.
In the case of AGTTACAA, the binding signal is reported as 0.163 E-score.
Sequence CGCAAATA has a binding signal of 0.178 E-score.
With ATGATATG the binding signal was 0.226 E-score.
With TACTACGA the binding signal was 0.291 E-score.
With AGTAATTA the binding signal was 0.376 E-score.
CCTTAGAC was tested, and the binding signal was -0.116 E-score.
TCATGAAA was tested, and the binding signal was 0.0251 E-score.
Sequence ATGCAGTC has a binding signal of -0.0482 E-score.
CTCTCTAC showed a binding signal of 0.064 E-score.
For GTAGAAAA, the binding signal was 0.384 E-score.
With CGTATATA the binding signal was 0.258 E-score.
CAGTAGAA gave a binding signal of 0.426 E-score.
In the case of CGTCCCAA, the binding signal is reported as -0.181 E-score.
In the case of GCTAGCTA, the binding signal is reported as 0.119 E-score.
Sequence ACACTACA has a binding signal of 0.294 E-score.
Work on AGTAGAAC yielded a binding signal of 0.234 E-score.
Work on AGTATATA yielded a binding signal of 0.428 E-score.
GCAACATA was tested, and the binding signal was 0.217 E-score.
CTTCAGAC was tested, and the binding signal was -0.188 E-score.
Work on CTAGAAAA yielded a binding signal of 0.312 E-score.
AGAGCGAA was tested, and the binding signal was -0.138 E-score.
ACATATAA showed a binding signal of 0.26 E-score.
Work on CTATATAC yielded a binding signal of 0.376 E-score.
Work on AGTCTACA yielded a binding signal of 0.0463 E-score.
In the case of GATCTACA, the binding signal is reported as 0.29 E-score.
In the case of ACTATGGA, the binding signal is reported as 0.0778 E-score.
ATTTATAC was tested, and the binding signal was 0.348 E-score.
For GATAGCGC, the binding signal was 0.191 E-score.
For GTCCAATA, the binding signal was 0.0328 E-score.
Work on AGCGTGGA yielded a binding signal of 0.126 E-score.
Work on CCACTTAG yielded a binding signal of -0.0775 E-score.
For AAACAGTC, the binding signal was -0.0408 E-score.
For CTCTACAA, the binding signal was 0.00826 E-score.
For ATATACCC, the binding signal was 0.127 E-score.
With GCAATCTA the binding signal was 0.307 E-score.
AAGTAAGG showed a binding signal of 0.0741 E-score.
In the case of ACAACTAT, the binding signal is reported as 0.321 E-score.
Sequence AAGCTTGC has a binding signal of -0.0667 E-score.
TCACTAAA gave a binding signal of 0.164 E-score.
AAATTTGA was tested, and the binding signal was 0.0368 E-score.
With AAGATGAG the binding signal was 0.0366 E-score.
ATATACCA gave a binding signal of 0.344 E-score.
In the case of GATTTGCC, the binding signal is reported as -0.0374 E-score.
GCTTTCAA gave a binding signal of -0.116 E-score.
ATTTTACG was tested, and the binding signal was 0.268 E-score.
ATACTAAA gave a binding signal of 0.39 E-score.
For CGCACTGC, the binding signal was 0.0347 E-score.
In the case of AACTAGCA, the binding signal is reported as 0.346 E-score.
With CTAGATTA the binding signal was 0.312 E-score.
In the case of AGCGTTTG, the binding signal is reported as 0.0655 E-score.
GAATGGTC was tested, and the binding signal was -0.121 E-score.
For TATAGTAA, the binding signal was 0.346 E-score.
In the case of ACTACCAG, the binding signal is reported as 0.213 E-score.
In the case of ATACTACG, the binding signal is reported as 0.273 E-score.
GTAACTGA was tested, and the binding signal was 0.203 E-score.
AGTAGCTA showed a binding signal of 0.37 E-score.
Work on CATTAAGG yielded a binding signal of -0.0335 E-score.
Sequence ATCTACCC has a binding signal of 0.22 E-score.
Sequence AGAGACTG has a binding signal of 0.0621 E-score.
Sequence ATATATCA has a binding signal of 0.396 E-score.
In the case of ATCTAACA, the binding signal is reported as 0.192 E-score.
With TACTAAAA the binding signal was 0.421 E-score.
For GATTATAC, the binding signal was 0.238 E-score.
With ATAAATAA the binding signal was 0.269 E-score.
Work on TAATACTA yielded a binding signal of 0.401 E-score.
AACTAGCT was tested, and the binding signal was 0.342 E-score.
CGGTGCAG was tested, and the binding signal was -0.0983 E-score.
CAATTTTA was tested, and the binding signal was 0.234 E-score.
ATTTAGTG was tested, and the binding signal was 0.0465 E-score.
With GAGCTAGC the binding signal was 0.0567 E-score.
For TAATTATA, the binding signal was 0.386 E-score.
ATTTTATG showed a binding signal of 0.229 E-score.
ACTCAAGA gave a binding signal of -0.0762 E-score.
TACTACTA gave a binding signal of 0.44 E-score.
In the case of GGATATAA, the binding signal is reported as 0.3 E-score.
Work on CACGGAAG yielded a binding signal of 0.00148 E-score.
GTAATTGA was tested, and the binding signal was 0.0917 E-score.
GTTCAGCA was tested, and the binding signal was 0.0486 E-score.
CTGACGAA gave a binding signal of -0.0673 E-score.
For ATCTACAT, the binding signal was 0.342 E-score.
Sequence TAAAGTCA has a binding signal of -0.0164 E-score.
GTCTATTA showed a binding signal of 0.0713 E-score.
With ATTATATG the binding signal was 0.223 E-score.
CAGTGGGA was tested, and the binding signal was -0.131 E-score.
CGTTTCTC was tested, and the binding signal was -0.0794 E-score.
Sequence CCACTATC has a binding signal of 0.0612 E-score.
In the case of GATATCCA, the binding signal is reported as 0.0457 E-score.
CCGTTCTA was tested, and the binding signal was 0.108 E-score.
In the case of AAATTCTT, the binding signal is reported as 0.105 E-score.
For AATATATT, the binding signal was 0.417 E-score.
AACTCATA showed a binding signal of 0.0551 E-score.
Work on ATACTCTC yielded a binding signal of 0.0157 E-score.
GTAGCTAA was tested, and the binding signal was 0.346 E-score.
Sequence AGTAATAA has a binding signal of 0.238 E-score.
Sequence CAGTATGC has a binding signal of -0.144 E-score.
Sequence AGCAGTCA has a binding signal of 0.0635 E-score.
CTAGACCA showed a binding signal of -0.196 E-score.
Sequence GCTATGTA has a binding signal of 0.226 E-score.
With CGTTTCTA the binding signal was 0.369 E-score.
AGTTAGAT gave a binding signal of 0.196 E-score.
In the case of CTACATAG, the binding signal is reported as 0.152 E-score.
TAGATCAA gave a binding signal of 0.156 E-score.
In the case of AAAATGCA, the binding signal is reported as 0.153 E-score.
With CAAGTACA the binding signal was 0.151 E-score.
In the case of AGTACTAT, the binding signal is reported as 0.367 E-score.
AAAACTAA gave a binding signal of 0.255 E-score.
Sequence AATATTGT has a binding signal of 0.372 E-score.
Work on TAGCACTA yielded a binding signal of 0.191 E-score.
GACTAGTA gave a binding signal of 0.368 E-score.
ACTCCAGC gave a binding signal of 0.114 E-score.
GAACGACC showed a binding signal of -0.143 E-score.
With ACCCGCTA the binding signal was 0.0179 E-score.
Work on CTATACCA yielded a binding signal of 0.201 E-score.
AGTGGATG showed a binding signal of -0.131 E-score.
Sequence AAAGTCTC has a binding signal of 0.0451 E-score.
Sequence GATAATAC has a binding signal of 0.21 E-score.
With ATATTTTA the binding signal was 0.384 E-score.
For CACTGACG, the binding signal was 0.009 E-score.
GGTAAAAC showed a binding signal of 0.121 E-score.
Sequence CGCTAGAC has a binding signal of 0.00486 E-score.
In the case of ACCACTCG, the binding signal is reported as -0.181 E-score.
With ACGAATAG the binding signal was 0.0145 E-score.
GTGTTGTA was tested, and the binding signal was 0.158 E-score.
Work on ATACCATA yielded a binding signal of 0.267 E-score.
AGGTTGCG gave a binding signal of -0.0431 E-score.
With TCTAGAAA the binding signal was 0.205 E-score.
TACCGGTA gave a binding signal of 0.355 E-score.
For AGAAAATA, the binding signal was 0.342 E-score.
In the case of CATAGTTA, the binding signal is reported as 0.275 E-score.
For GTAAGATA, the binding signal was 0.229 E-score.
For ATATCTTC, the binding signal was 0.344 E-score.
AAATTTAC showed a binding signal of 0.38 E-score.
With ACACTACC the binding signal was -0.0628 E-score.
Sequence AAACTAGG has a binding signal of 0.285 E-score.
Work on AAATATAG yielded a binding signal of 0.22 E-score.
AACACAAA was tested, and the binding signal was 0.135 E-score.
In the case of ATCAGTGC, the binding signal is reported as -0.0896 E-score.
For TACTACAA, the binding signal was 0.303 E-score.
With GAATAAAC the binding signal was 0.0598 E-score.
ACTCGTTA showed a binding signal of 0.225 E-score.
ATCTAGTG showed a binding signal of 0.364 E-score.
ATAATTAA gave a binding signal of 0.298 E-score.
In the case of GGTAAATA, the binding signal is reported as 0.318 E-score.
For TACTTCTA, the binding signal was 0.374 E-score.
In the case of ATGTACCC, the binding signal is reported as 0.0999 E-score.
With TCGGTCAA the binding signal was 0.044 E-score.
ATCTATAA showed a binding signal of 0.355 E-score.
Work on AACTAAAT yielded a binding signal of 0.379 E-score.
ATTTAATG showed a binding signal of 0.105 E-score.
With ACATCTTC the binding signal was 0.0581 E-score.
Sequence AGAACTAC has a binding signal of 0.369 E-score.
Sequence ATAAACTG has a binding signal of 0.199 E-score.
GAGAAATA showed a binding signal of 0.345 E-score.
For ATTTTACC, the binding signal was 0.322 E-score.
For ATATAAAA, the binding signal was 0.338 E-score.
CCTAGTAC showed a binding signal of 0.0475 E-score.
In the case of AAGGCGCT, the binding signal is reported as -0.115 E-score.
AACAGCTC gave a binding signal of 0.087 E-score.
AAATATAA gave a binding signal of 0.269 E-score.
With GACTACCC the binding signal was 0.0938 E-score.
With GAAATGCA the binding signal was -0.0957 E-score.
Sequence CTTACTAC has a binding signal of 0.171 E-score.
GGAAAATA showed a binding signal of 0.331 E-score.
Work on GAATGCAA yielded a binding signal of -0.0262 E-score.
Sequence GATAAGAC has a binding signal of 0.14 E-score.
GAGATATA was tested, and the binding signal was 0.301 E-score.
In the case of CGACATGC, the binding signal is reported as -0.104 E-score.
AGTAGATC was tested, and the binding signal was 0.323 E-score.
Work on GATAGTAC yielded a binding signal of 0.184 E-score.
ATCGTAGC was tested, and the binding signal was -0.0487 E-score.
CAATCTAG was tested, and the binding signal was 0.206 E-score.
